A number with no mark means an inactive call. Calls of active or inactive are those of the source.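 The calls were made as follows: active = fluorescence slope after compound addition differing from the mean of all screened samples at 99.7% confidence, in either direction; inactive = the rest.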

Chain of Alpha-2C adrenergic receptor (Homo sapiens) (P18825 whole entry, looked up): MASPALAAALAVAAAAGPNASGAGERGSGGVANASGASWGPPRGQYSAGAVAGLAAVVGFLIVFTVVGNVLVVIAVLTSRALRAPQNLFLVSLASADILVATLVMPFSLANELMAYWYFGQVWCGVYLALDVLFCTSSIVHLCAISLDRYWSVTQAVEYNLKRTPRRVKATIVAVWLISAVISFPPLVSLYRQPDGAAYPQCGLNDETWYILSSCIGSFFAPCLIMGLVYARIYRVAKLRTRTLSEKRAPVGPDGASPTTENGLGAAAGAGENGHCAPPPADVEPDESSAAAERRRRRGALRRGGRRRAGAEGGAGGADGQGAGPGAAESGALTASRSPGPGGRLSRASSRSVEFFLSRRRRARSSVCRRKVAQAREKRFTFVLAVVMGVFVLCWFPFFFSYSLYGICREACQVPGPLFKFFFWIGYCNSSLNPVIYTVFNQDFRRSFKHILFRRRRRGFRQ

This assay has as its target Alpha-2C adrenergic receptor (Homo sapiens) (UniProt P18825). Description: compounds altering alpha2C-coupled GIRK flux – cell-based, HEK293 alpha2C/GIRK1/2, thallium flux, primary screen (AID 624).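 Also: slope of fluorescence ratio to pre-addition baseline per second over 15 to 24 s.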 The conditions noted are these: thallium flux BTC fluorescence, at 10 µM, actives lie on both sides.
As for `CNc1oc(-c2ccc(Cl)cc2)nc1C#N`, the slope is 0.00621.

As to `O=C(CNC1=NCCC1)c1ccc2c(c1)OCCO2`, the slope was 0.006. `COc1ccc(CNC(=O)c2c(C)cc(=O)oc2C)cc1OC`: the slope was 0.00518. For `C=CCOn1c(=O)c(-c2cc3ccccc3o2)[n+]([O-])c2ccccc21`, the slope is 0.00548. The result for `COC(=O)c1ccn(C(=O)c2ccc(Cl)cc2)n1` reads 0.00635; that for `c1ccc(OCc2nn3c(C4CCCCC4)nnc3s2)cc1`, 0.00482. `CC(C)Cc1nc(N2CCN(C(=O)C(C)C)CC2)c(C#N)c2c1CCC2`: the slope is 0.00462.

Regarding `COC(=O)c1sccc1NC(=O)c1c(C)cc(=O)oc1C`, the slope is 0.00537. In the case of `Cc1ccc(S(=O)(=O)N2CCC(N3CCCCCC3)CC2)cc1`, the slope was 0.0051. As for `COc1ccc(C2=Nn3c(nnc3-c3cccnc3)SC2)cc1OC`, the slope was 0.00709. As for `CCCCOc1ccc(CN(C)c2ncnc(N)n2)cc1`, the slope was 0.00652.

In the case of `CCCCCCc1cc2cc(-c3nnc(-c4ccccc4O)o3)c(=O)oc2cc1O`, the slope was 0.0685 (active).

`CC(=O)Nc1cccc(NC(=O)CSc2nc(C)c(C)c(C)c2C#N)c1`: the slope was 0.0055.

On to `Cc1cc(=O)oc2cc(OCCSCCN3CCOCC3)ccc12`, for which the slope was 0.00648.

As for `COc1ccccc1C(CC(=O)Nc1nccs1)c1ccco1` (stereo not given), the slope is 0.00663. The figure for `CCC1(C)Cc2ccccc2-c2nc(NCCO)n(-c3ccccc3)c(=O)c21` (stereo not given) is 0.00569. The result for `CC1(C)Cc2c(sc3c4nnnn4c4nnnn4c23)CO1` reads 0.0051; that for `CC(C)CN1C(=O)NC(NC(=O)c2cccnc2)(C(F)(F)F)C1=O` (stereo not given), 0.00612; that for `CCOC(=O)C(C)Oc1nc(Oc2ccccc2)nc(N(C)C)n1` (stereo not given), 0.00486. `CC1(C)Cc2nc(N)c(C(=O)NCCO)cc2CO1`: the slope is 0.00417.

Take `COc1ccc(Cn2c(O)cc(=O)[nH]c2=O)cc1`: the slope was 0.00581. The result for `CC(C(=O)N1CCOCC1)N1C(=O)c2ccccc2C1=O` (stereo not given) reads 0.0049; that for `COC(=O)CSc1nc(N)c2c3c(sc2n1)CCCC3`, 0.00567. The result for `N#Cc1c(-c2ccco2)cc(C2CC2)nc1N` reads 0.00359; that for `CC1(C)Cc2c(C#N)c(N3CCOCC3)nc(-c3ccccc3)c2CO1`, 0.0042; that for `CC(=O)Nc1cnc2ccccc2n1`, 0.00508. The figure for `COc1ccc(OCC(=O)N2CCN(C(=O)c3cccc4ccccc34)CC2)cc1` is 0.00599; for `CC(C)CC(=O)Nc1ccccc1N1CCCC1` it is 0.0054; for `CCCNC(=O)N(C)c1nncnc1C(=O)NC` it is 0.00825.

Consider `N#CC1(P(=O)(c2ccccc2)c2ccccc2)CC1`, for which the slope was 0.00538. The result for `Cc1nc(Nc2ncc3c(n2)CC(C)(C)CC3=O)nc2ccccc12` reads 0.0055. Regarding `O=c1c(F)cn(C2CCCO2)c(=O)n1Cc1ccccc1Cl` (stereo not given), the slope was 0.00591. The figure for `CCC(=O)Nc1cc(-c2nn(C)c(=O)c3ccccc23)ccc1N1CCCCC1` is 0.00441. For the compound `O=c1[nH]c(=O)n(Cc2ccco2)c2c1C(C(F)(F)F)(C(F)(F)F)N=C(c1ccco1)N2`, the slope is 0.00631. The result for `Cn1c(=O)n(C)c2cc(C(=O)c3ccccc3)ccc21` reads 0.00503; that for `N#Cc1nc(-c2ccc(Cl)cc2)oc1N1CCCCC1`, 0.00666. The figure for `Cc1cc(=O)oc(C)c1C(=O)NCCNC(=O)c1c(C)cc(=O)oc1C` is 0.0046; for `CCCCNC(=O)N1CCOCCOCCN(C(=O)NCCCC)CCOCC1` it is 0.0049; for `CCN(CC)c1ccc2cc(C(=O)Nc3ccccn3)c(=O)oc2c1` it is 0. The figure for `CCN1CC2=C(OC(N)=C(C#N)C2c2ccccc2)/C(=C\c2ccccc2)C1` (stereo not given) is 0.00402.

Source of the values: PubChem BioAssay.
